Data: PubChem BioAssay (NCATS)
Calls of active or inactive are those of the source. Calls come from the whole dose curve; as a rule, active = well fitted curve in the direction sought with a large enough effect; inconclusive = small, poorly fitted or top-dose-only effect, or another doubt; inactive = no such curve, though single readings can be large or run the other way.

target: alpha-glucosidase (Oryza sativa, rice) (UniProt Q653V4); assay: Counterscreen for Glucocerebrosidase Inhibitors: qHTS Assay for Rice alpha-Glucosidase at pH 5.0 (AID 997); details: rice alpha-glucosidase enzyme activity; series mostly up to 76.9 µM
From the text: NIH Chemical Genomics Center [NCGC]
NIH Molecular Libraries Screening Centers Network [MLSCN]
PI Name: Zheng, Wei [NIH]
Alpha-glucosidase is responsible for hydrolysis of terminal, non-reducing 1,4-linked alpha-D-glucose residues with release of alpha-D-glucose. It is a lysosomal hydrolase that is required for the degradation of a small percentage (1-3%) of cellular glycogen in human. Deficiency of this enzyme results in glycogen-storage disease type II (GSDII), also referred to as Pompe disease, an autosomal recessive disorder. Structurally normal glycogen is accumulated in lysosomes and cytoplasm in affected patients, primarily in muscle tissues. Excessive glycogen storage within lysosomes may interrupt normal functioning of other organelles and leads to cellular injury. In turn, this leads to enlargement and dysfunction of the entire organ involved (eg, cardiomyopathy and muscle weakness).
It has reported that the improper folding and trafficking of alpha-glucosidase resulted from the genetic mutations may account for a significant number of Prope patients. […] We optimized this alpha-glucosidase assay in 1536-well plate format for identifying the novel small molecule inhibitors with the structures other than the sugar analogs in order to develop the new pharmacological chaperones.
NCGC Assay Protocol Summary:
This is a fluorogenic enzyme assay with 4-methylumbelliferyl-alpha-D-pyranoside as the substrate and rice alpha-glucosidase as the enzyme preparation. Upon the hydrolysis of this fluorogenic substrate, the resulting product, 1. 4-methyllumbelliferone, can be excited at 365 nm and emits at 440 nm which can be detected by a standard fluorescence plate reader. Data were normalized to the controls for basal activity (without enzyme) and 100% activity (with enzyme). In the AC50 values were determined from concentration-response data modeled with the standard Hill equation.
Assay buffer: 50 mM citric acid, 0.005% Tween-20, pH 5.0. (pH 5.0 is an optimal condition for this enzyme assay)
1536-well assay protocol for the human alpha-glucosidase:
(1) Add 2 ul/well of enzyme (4 nM final)
(2) Add 23 nL compounds in DMSO solution. The final titration was 0.7 nM to 77 uM.
(3) Add 1 ul of substrate (400 uM final)
(4) Incubate at room temperature for 20 min.
(5) Add 2 ul stop solution (1M NaOH and 1M Glycine mixture, pH 10)
(6) Detect the assay plate in a ViewLux plate reader (PerkinElmer) with Ex=365 nm and Em=440nm.
Keywords: Alpha-glucosidase, Prope Disease, pharmacological chaperone, chaperone therapy, high throughput screening, alpha-glucosidase inhibitor, MLSMR, MLSCN, NIH Roadmap, qHTS and NCGC

Structure (SMILES)	outcome
C[C@@]12CCC(=O)C=C1CC[C@@H]1[C@@H]2[C@H](O)C[C@]2(C)[C@@H]1CC[C@]2(O)C(=O)COC(=O)CCC(=O)O	inactive
CN1C[C@@H](C(=O)N[C@]2(C)O[C@]3(O)[C@H]4CCCN4C(=O)[C@H](Cc4ccccc4)N3C2=O)C[C@H]2c3cccc4[nH]cc(c34)C[C@@H]21	inactive
N[C@H](Cc1ccc(F)cc1)C(=O)O	inactive
CC(C)(C(=O)O)c1ccc([C@@H](O)CCCN2CCC(C(O)(c3ccccc3)c3ccccc3)CC2)cc1	inactive
CCN1CCC[C@@H]1CNC(=O)c1c(O)c(Cl)cc(Cl)c1OC	inactive
C[C@H](N)C1CCC(C(=O)Nc2ccncc2)CC1 (stereo not given in full)	inactive
COc1cc([C@H]2c3cc4c(cc3[C@@H](O)[C@@H]3COC(=O)[C@H]23)OCO4)cc(OC)c1OC	inactive
C/C=C\C[C@H](C)[C@H](O)[C@H]1C(=O)N[C@@H](CC)C(=O)N(C)CC(=O)N(C)[C@@H](CC(C)C)C(=O)N[C@@H](C(C)C)C(=O)N(C)[C@@H](CC(C)C)C(=O)N[C@@H](C)C(=O)N[C@@H](C)C(=O)N(C)[C@@H](CC(C)C)C(=O)N(C)[C@@H](CC(C)C)C(=O)N(C)[C@@H](C(C)C)C(=O)N1C	inactive
N#C[C@@H](Cc1ccc(O)c(O)c1)C(=O)N1CCc2ccccc21	inactive
O=c1[nH]c(=O)n([C@H]2C[C@H](O)[C@H](CO)O2)cc1/C=C\Br	inactive
OC[C@@H]1O[C@@H](n2cnc3c(Nc4ccccc4)ncnc32)[C@@H](O)[C@H]1O	inactive
Nc1ncnc2c1ncn2[C@@H]1O[C@@H](COP(=O)(O)OP(=O)(O)OP(=O)(O)OP(=O)(O)OC[C@@H]2O[C@@H](n3cnc4c(N)ncnc43)[C@@H](O)[C@H]2O)[C@H](O)[C@@H]1O	inactive
CNC(=O)[C@@H]1O[C@@H](n2cnc3c(NCc4cccc(I)c4)ncnc32)[C@H](O)[C@@H]1O	inactive
C#CCN1C(C)=C(C(=O)OC)[C@@H](c2cccc([N+](=O)[O-])c2)C(C(=O)OCC)=C1C	inactive
COC(=O)C1=C(C)NC(C)=C(C(=O)OCCN(C)Cc2ccccc2)[C@@H]1c1cccc([N+](=O)[O-])c1	inactive
O=C(O)[C@@H]1CCCN[C@H]1C(=O)O	inactive
O=C1[C@@H]2C=CC=CC2=NC(=S)N1CCN1CCC(=C(c2ccc(F)cc2)c2ccc(F)cc2)CC1	inactive
CCCN(CCc1ccccc1)[C@H]1CCc2c(O)cccc2C1	inactive
O=C(/C=C\c1ccc(O)c(O)c1)OCCc1ccccc1	inactive
O=C(/C=C\c1ccc(O)cc1)c1ccc(O)cc1O	inactive

Structure (SMILES)	outcome
CC[C@]1(O)C[C@H]2CN(CCc3c([nH]c4ccccc34)[C@](C(=O)OC)(c3cc4c(cc3OC)N(C)[C@@H]3[C@](O)(C(=O)OC)[C@H](OC(C)=O)[C@]5(CC)C=CCN6CC[C@]43[C@@H]65)C2)C1	inactive
OC[C@@H]1O[C@@H](n2cnc3cncnc32)[C@@H](O)[C@H]1O	inactive
CCOC(=O)C1=C(C)NC(C)=C(C(=O)OC)[C@H]1c1cccc(Cl)c1Cl	inactive
COc1ccc(NC(=O)/C=C\c2ccc(Cl)cc2)cc1	inactive
CCNC(=O)[C@@H]1O[C@@H](n2cnc3c(N)nc(NCCc4ccc(CCC(=O)O)cc4)nc32)[C@H](O)[C@@H]1O	inactive
Cc1cc(C)c(/C=C2/C(=O)Nc3ccccc32)[nH]1	inactive
O=C(O)C[C@@H]1CCCc2ccccc2[C@H]1O	inactive
NC(=S)c1ccc[n+]([C@@H]2O[C@@H](COP(=O)([O-])OP(=O)(O)OC[C@@H]3O[C@@H](n4cnc5c(N)ncnc54)[C@@H](OP(=O)(O)O)[C@H]3O)[C@@H](O)[C@H]2O)c1	inactive
CSc1ccc2c(c1)N(CC[C@H]1CCCCN1C)c1ccccc1S2	inactive
CN(C)CCCO[C@H]1[C@H]([C@H](O)CO)O[C@H]2OC(C)(C)O[C@@H]21	inactive
Clc1ccc(C(c2ccc(Cl)cc2)n2cc[n+](C[C@@H](OCc3ccc(Cl)cc3Cl)c3ccc(Cl)cc3Cl)c2)cc1	inactive
C=CCN1CCc2c(cc(O)c(O)c2Br)[C@H](c2ccccc2)C1	inactive
c1ccc2c(c1)CCC[C@H]2C1=NCCN1	inactive
NCCC[C@@](N)(C(=O)O)C(F)F	inactive
CC(=O)[C@@]1(O)CC[C@@H]2[C@@H]3CCC4=CC(=O)CC[C@@]4(C)[C@H]3CC[C@]21C	inactive
COc1cc2nc(N3CC=[N+](C(=O)c4ccco4)CC3)nc(N)c2cc1OC	inactive
CC(=O)S[C@@H]1CC2=CC(=O)CC[C@@]2(C)[C@H]2CC[C@]3(C)[C@H](CC[C@@]34CCC(=O)O4)[C@H]12	inactive
CC(=O)O[C@@H]1C[C@]2(C)[C@H](C[C@@H](O)[C@H]3[C@@]4(C)CC[C@@H](O)[C@@H](C)[C@@H]4CC[C@@]32C)/C1=C(\CCC=C(C)C)C(=O)O	inactive
N[C@H](Cc1cccc(-c2ccccc2CP(=O)(O)O)c1)C(=O)O	inactive
CN1[C@@H]2CC(OC(=O)[C@@H](CO)c3ccccc3)C[C@H]1[C@H]1O[C@H]12 (stereo not given in full)	inactive
